Compounds without any hit were thinned out: in the full panel of roughly 83,000, 20% have a hit.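 How to read the values: 0–100, growth inhibition (40 = 60% inhibited); 0, no net growth; -100 to 0, cell death (-40 = 40% of starting cells died; -100 = all dead).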 Values without a mark were called inactive. Activity calls are given as the source filed them. Rule for the calls: active = growth percent below 10; inactive = the rest.

Test systems include SR leukemia; RPMI-8226 leukemia; OVCAR-8 ovarian; OVCAR-5 ovarian; OVCAR-4 ovarian; SK-OV-3 ovarian; IGROV1 ovarian; OVCAR-3 ovarian; HS 578T breast; NCI/ADR-RES ovarian; T-47D breast; BT-549 breast; MDA-MB-435 melanoma; SW-620 colon; MCF7 breast; HCT-116 colon; HCC-2998 colon; KM12 colon; MDA-MB-468 breast.
Common to all, as to assay: NCI-60 one-dose screen, 48 h (100 = growth as untreated, 0 = no growth, -100 = all killed)
Details in all cases: 10 µM unless noted

Consider `Cc1ccccc1[C@H]1C(C(=O)c2ccc(Cl)cc2)C2(N[C@@H]1c1ccccc1)C(=O)Nc1ccc(Cl)cc12` (stereo partly drawn), for which the growth with SR leukemia is -23.6% (active); in the test on RPMI-8226 leukemia, -11.8% (active); in the test on OVCAR-8 ovarian it was -69.2% (active); with OVCAR-5 ovarian, -55.8% (active); in the test on OVCAR-4 ovarian, 11.2%; in the test on SK-OV-3 ovarian, 1.06% (active). Moreover, the growth in the test on IGROV1 ovarian was 2.05% (active); in the test on OVCAR-3 ovarian, -52.4% (active); in the test on HS 578T breast, 6.9% (active); in the test on NCI/ADR-RES ovarian, -65.7% (active); with T-47D breast, 13%; in the test with BT-549 breast, -29.4% (active). Further, the growth with MDA-MB-435 melanoma was -35.4% (active); in the test with SW-620 colon, -9.32% (active); with MCF7 breast it was -22.3% (active); with HCT-116 colon it was -84.6% (active); in the test on HCC-2998 colon it was -54.2% (active); in the test with KM12 colon, -24.3% (active). In the test on MDA-MB-468 breast, the growth is -19.1% (active).
Turning to `O=C(c1ccccc1)c1ccc2nc(-c3ccc(F)cc3)[nH]c2c1`, the growth in the test on SR leukemia was 27.9%; in the test with RPMI-8226 leukemia, 43.1%; with OVCAR-8 ovarian, 83.3%; in the test on OVCAR-5 ovarian, 41.5%; with OVCAR-4 ovarian, 49.5%; in the test on SK-OV-3 ovarian, 74%. Moreover, the growth in the test with IGROV1 ovarian was 45.9%; in the test with OVCAR-3 ovarian, 32.6%; with HS 578T breast, 65.1%; in the test with NCI/ADR-RES ovarian, 58.3%; in the test on T-47D breast, 47.5%; in the test with BT-549 breast, 40.1%. Also, the growth with MDA-MB-435 melanoma is 57.6%; with SW-620 colon, 28.2%; in the test on MCF7 breast it was 35.9%; with HCT-116 colon, 41.7%; with HCC-2998 colon, 91%; in the test with KM12 colon it was 65%. Also, in the test on MDA-MB-468 breast, the growth was 42.8%.
As to `Cc1ccc(C(=O)CSc2nc3ccc(F)cc3c(=O)n2-c2ccc(Cl)cc2)cc1`, the growth in the test on SR leukemia is 93.9%; in the test with RPMI-8226 leukemia, 93.9%; with OVCAR-8 ovarian, 37.8%; in the test on OVCAR-5 ovarian, 76.2%; with OVCAR-4 ovarian, 31%; in the test with SK-OV-3 ovarian, 46%. Also, the growth is 82.7% in the test on IGROV1 ovarian; 82.4% with OVCAR-3 ovarian; -18.9% (active) with HS 578T breast; 28.3% in the test with NCI/ADR-RES ovarian; 96.5% with T-47D breast; 1.44% (active) in the test on BT-549 breast. In addition, the growth with MDA-MB-435 melanoma is 76.1%; in the test on SW-620 colon it was 75%; in the test on MCF7 breast, 65.2%; in the test on HCT-116 colon, 24.4%; in the test on HCC-2998 colon, 81.3%; in the test on KM12 colon it was 96.3%. The growth with MDA-MB-468 breast is 44.7%.
For `COc1cc2oc(-c3cccc(C(=O)Nc4ccc(Cl)cc4)c3)cc(=O)c2c(OCCNC(=O)[C@@H](N)CCC(=O)O)c1OC`, the growth with SR leukemia was 42.7%; with RPMI-8226 leukemia it was 25.5%; in the test with OVCAR-8 ovarian it was 73.7%; in the test on OVCAR-5 ovarian, 76.9%; with OVCAR-4 ovarian, 91.9%; in the test with SK-OV-3 ovarian, 88.8%. Moreover, the growth is 62.9% in the test on IGROV1 ovarian; 113% in the test with OVCAR-3 ovarian; 88.9% in the test on HS 578T breast; 97.4% in the test with NCI/ADR-RES ovarian; 73.7% in the test with T-47D breast; 84.5% in the test with BT-549 breast. The growth is 88.6% in the test on MDA-MB-435 melanoma; 106% in the test on SW-620 colon; 61% in the test on MCF7 breast; 58.7% in the test on HCT-116 colon; 115% in the test with HCC-2998 colon; 93.2% in the test with KM12 colon. Also, the growth in the test on MDA-MB-468 breast was 74.5%.
Regarding `O=c1cc(-c2ccccc2)oc2cc(OCCCC[P+](c3ccccc3)(c3ccccc3)c3ccccc3)cc(O)c12`, the growth with SR leukemia was -39.8% (active); with RPMI-8226 leukemia, -66.7% (active); with OVCAR-8 ovarian, -61.1% (active); in the test on OVCAR-5 ovarian, -97.7% (active); with OVCAR-4 ovarian, -69.1% (active); in the test with SK-OV-3 ovarian it was -83.4% (active). Besides, the growth with IGROV1 ovarian was -75.7% (active); in the test on OVCAR-3 ovarian, -94% (active); with HS 578T breast it was -35.2% (active); with NCI/ADR-RES ovarian, -68.3% (active); with T-47D breast it was -62.5% (active); with BT-549 breast, -83% (active). Also, the growth with MDA-MB-435 melanoma was -67.5% (active); in the test with SW-620 colon it was -81.7% (active); with MCF7 breast, -79.1% (active); in the test on HCT-116 colon, -58.1% (active); with HCC-2998 colon, -93.1% (active); in the test with KM12 colon it was -85.2% (active). In the test on MDA-MB-468 breast, the growth was -84.9% (active).
In the case of `COc1cc(-c2nc3ccc(C)cc3[nH]2)ccc1OCc1nnc(-c2ccc(Br)cc2)o1`, the growth with SR leukemia was -16% (active); in the test on RPMI-8226 leukemia, -12.9% (active); in the test on OVCAR-8 ovarian it was 28.4%; in the test on OVCAR-5 ovarian, 92.1%; in the test on OVCAR-4 ovarian it was 10.6%; in the test on SK-OV-3 ovarian it was 59.3%. Further, the growth with IGROV1 ovarian is 64.2%; with OVCAR-3 ovarian it was 39.1%; with HS 578T breast it was -4.08% (active); in the test with NCI/ADR-RES ovarian, 71.4%; in the test with T-47D breast, -14.6% (active); in the test with BT-549 breast, 23.8%. Besides, the growth was 46.1% in the test with MDA-MB-435 melanoma; 35.5% in the test on SW-620 colon; 12.8% in the test on MCF7 breast; 11.5% in the test on HCT-116 colon; 58.7% in the test with HCC-2998 colon; 37.7% in the test on KM12 colon. In addition, the growth in the test on MDA-MB-468 breast was -34.3% (active).
As for `CN(C)c1ccnc(CNCCSC2(c3ccc(C(F)(F)F)cc3)c3ccccc3CCc3ccccc32)c1`, the growth is -50.9% (active) in the test on SR leukemia; -47.8% (active) with RPMI-8226 leukemia; -87.3% (active) in the test on OVCAR-8 ovarian; -22.7% (active) in the test with OVCAR-5 ovarian; 13.9% in the test with OVCAR-4 ovarian; -17.4% (active) in the test on SK-OV-3 ovarian. The growth with IGROV1 ovarian is -5.42% (active); in the test on OVCAR-3 ovarian it was -36.5% (active); in the test on HS 578T breast, -23.4% (active); in the test with NCI/ADR-RES ovarian it was -73.9% (active); in the test with T-47D breast, -55.8% (active); in the test with BT-549 breast, -15.2% (active). Moreover, the growth was -80.6% (active) with MDA-MB-435 melanoma; -66% (active) with SW-620 colon; -72% (active) in the test with MCF7 breast; -82.5% (active) in the test on HCT-116 colon; -91.6% (active) in the test with HCC-2998 colon; -66.3% (active) in the test on KM12 colon. Further, in the test with MDA-MB-468 breast, the growth was -87.6% (active).

The record behind these values is PubChem BioAssay (NCI).
